# Source: PubChem BioAssay AID504466 (National Center for Advancing Translational Sciences (NCATS), 2011)
# Hit rate of the full screen: of about 330,000 compounds, about 4,200 (1.3%) were called active. Inconclusive results (about 6%) are left out. Calls come from the whole dose curve; as a rule, active = well fitted activation curve with a large enough effect; inconclusive = small, poorly fitted or top-dose-only effect; inactive = no such curve, though single readings can be large or run the other way. The list comes from a sample in which actives are over-represented; it also holds similar structures and randomly drawn compounds. Where a call stands in place of a potency, no number is given.
# Experiment: qHTS screen for small molecules that induce genotoxicity in human embryonic kidney (HEK293T) cells expressing luciferase-tagged ELG1; note: nearly all actives have a fitted effect of over 60% in size
# Details: HEK293T ELG1-luciferase reporter, luminescence, 16 h; series mostly up to 46 µM
# Method in brief: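 Luminescence read-out: rising ELG1-luciferase signal, reflecting elevated ELG1 protein under genetic stress, flags genotoxic compounds. Cells were treated for 16 hr at 37 °C before ONE-Glo detection.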
# Potency is the fitted concentration of half-maximal effect.
row,SMILES,Potency
1,CCNC(=O)N(CC)C[C@H]1N[C@@](CC)(C(=O)OC)[C@H]2C(=O)N(Cc3ccccc3)C(=O)[C@@H]12,inactive
2,O=C(CSc1ccc(-c2ccc(F)cc2)nn1)Nc1ccc2c(c1)OCCO2,inactive
3,O=C(COC(=O)c1cc(S(=O)(=O)N2CCOCC2)ccc1F)NC1CC1,inactive
4,COc1ccc(-c2noc(-c3cccc(OC)c3OC)n2)cc1OC,3.26 µM (active)
5,O=C(Nc1ccc(N2CCOCC2)cc1)c1cccc(S(=O)(=O)N2CCOCC2)c1,inactive
6,COc1ccccc1N(CCOc1ccccc1)S(=O)(=O)c1ccccc1,inactive
7,CC1O[C@@H](OC2C(O)C(C)O[C@H](OC(=O)[C@]34CCC(C)(C)C[C@H]3C3=CCC5[C@@]6(C)CC(O)C(O[C@@H]7OC(CO)C(O)[C@@H](O)[C@@H]7O)[C@@](C)(C(=O)O)C6CC[C@@]5(C)[C@]3(CO)CC4)C2O[C@H]2OC(C)[C@@H](O[C@@H]3OCC(O[C@@H]4OC(CO)C(O)[C@H](O)C4O)[C@@H](O)[C@@H]3O)[C@H](O)C2O)C(O)C(O)C1O (some centres undefined),inactive
8,O=C(COC(=O)c1ccc(Br)o1)NC12CC3CC(CC(C3)C1)C2,inactive
9,O=C(COC(=O)COc1cc(Cl)c(Cl)cc1Cl)NC1CC1,inactive
10,CCCN(CC1CC1)C(=O)COC(=O)c1ccc(C)cc1O,inactive
11,O=C(Cn1cnc2c(OCc3ccccc3)ncnc21)NCc1nc2ccccc2[nH]1,inactive
12,O=C1/C(=C\Nc2ccccc2)CCN1c1ncccn1,11.6 µM (active)
13,COc1cc(SC)ccc1C(=O)Nc1nc(C)cs1,0.058 µM (active)
14,Cc1ccc(NC(=O)c2cnc(SCC(=O)NCC3CCCO3)n(C)c2=O)cc1 (centres undefined),20.6 µM (active)
15,COCCOC(=O)c1[nH]c2c(c1C)C(=O)CC(c1ccc(OC)cc1)C2 (centres undefined),inactive
16,COc1ccc(S(=O)(=O)N(C)C[C@H]2Oc3c(NC(=O)Nc4ccc5c(c4)OCO5)cccc3C(=O)N([C@H](C)CO)C[C@@H]2C)cc1,inactive
17,CCCCC[C@@H]1C=C(C(=O)O)[C@H](c2ccc(C#N)cc2)N1S(=O)(=O)c1ccc(C)cc1,inactive
18,COc1ccc(S(=O)(=O)N2CCN(CC(=O)N3CCOCC3)CC2)cc1OC,inactive
19,O=C1OC[C@@H]2CCCN2C(=O)[C@H](CC(=O)N(CCO)Cc2ccccc2)C/C=C\CC[C@@H]1Cc1ccc(F)cc1,inactive
20,Cc1ccccc1-n1c(C)cc(/C=C2\NC(=O)NC2=O)c1C,14.6 µM (active)
21,COc1ccc(-c2noc(CN(C)S(=O)(=O)c3ccc(C)cc3)n2)cc1,inactive
22,Cc1cc(C(=O)CSc2nc(N)cc(=O)[nH]2)c(C)n1-c1cccc(F)c1,inactive
23,CSc1ncccc1C(=O)Nc1ccc2c(c1)OCO2,inactive
24,CC(C)(C)OC(=O)C[C@@H]1C/C=C\C[C@H](CC(=O)N[C@@H](CO)Cc2ccccc2)C(=O)N[C@H](Cc2ccccc2)COC1=O,inactive
25,Cc1cc(C(=O)OCC(=O)N2C(C)CCCC2C)c2ccccc2n1 (centres undefined),inactive
26,COc1ccc(NC(=O)CNc2cc(S(=O)(=O)N3CCOCC3)ccc2N2CCOCC2)c(OC)c1,inactive

row,SMILES,Potency
1,COc1ccc(CNC(=O)COC(=O)c2sccc2C)cc1OC,inactive
2,COc1cc2ccccc2cc1C(=O)Nc1ccc(N2CCOCC2)cc1,inactive
3,Cc1ccc(O)c(NC(=O)c2cc(-c3ccco3)on2)c1,20.6 µM (active)
4,COc1ccccc1N(CC(=O)Nc1ccc(C)cc1Cl)S(=O)(=O)c1cccs1,inactive
5,Nc1ccc(C(=O)Nc2ccccc2N)cc1,14.6 µM (active)
6,C=CC[C@H](CC(=O)N(CCO)Cc1ccccc1)C(=O)N[C@@H](COC(=O)[C@@H](CC=C)Cc1ccc(F)cc1)Cc1ccccc1,inactive
7,OC(c1nnc(-c2ccccc2)o1)c1cccs1 (centres undefined),inactive
8,CCN(CC)S(=O)(=O)c1ccc(N2CCCC2)c(NC(=O)c2ccc([N+](=O)[O-])o2)c1,inactive
9,COc1ccc(-c2noc(CSc3ccc(C)cc3)n2)cc1,inactive
10,CN(CC(=O)O)C(=O)c1ccccc1,inactive
11,Cn1c(=NC(=O)c2cnccn2)sc2ccccc21,8.2 µM (active)
12,CCN(CC)S(=O)(=O)c1ccc(C)c(NC(=O)COc2ccc(Br)cc2Cl)c1,inactive
13,Cc1ccc(Br)c(NS(=O)(=O)c2cccc(C(=O)N3CCNC(=O)C3)c2)c1,inactive
14,O=C1c2ccccc2[C@@H]2C[C@@H](O)[C@H](Nc3ccccc3Cl)CCN12,inactive
15,COc1ccc2c(CC(=O)NNC(=O)c3ccccc3F)coc2c1,inactive
16,O=c1c2c(nc3cc(-c4cccc(Cl)c4)[nH]n13)CCCC2,0.517 µM (active)
17,CS(=O)(=O)c1ccc(C(=O)NNC(=O)c2cccs2)cc1,inactive
18,COc1ccc(OCC(=O)Nc2nnc(-c3ccco3)s2)cc1,inactive
19,CC(OC(=O)c1ccc(Cl)cc1O)C(=O)NCCC1=CCCCC1 (centres undefined),inactive
20,O=C1CC2(CCCC2)C(=O)N1CN1CCN(S(=O)(=O)c2ccc(F)cc2F)CC1,inactive
21,Cc1ccc(S(=O)(=O)Nc2ccc(F)c(S(=O)(=O)N3CCOCC3)c2)cc1,inactive
22,Cc1cccc(NC(=O)COc2ccc(Br)cc2C)n1,2 µM (active)
23,C=CC1=C(C(=O)O)N2C(=O)[C@@H](NC(=O)/C(=N\OCC(=O)O)c3csc(N)n3)[C@H]2SC1,inactive
24,CC[C@]12c3[nH]c4cc(CCC(=O)N(C)C)ccc4c3CCN1C(=O)[C@@H](CC(=O)NCCCn1ccnc1)C[C@@H]2C(=O)N1CCN(C(=O)C2CC2)CC1,inactive
25,COCCCNC(=O)CC1C[C@H](C(=O)N2CCCCC2)[C@@]2(CCc3ccccc3)c3[nH]c4ccccc4c3CCN2C1=O (some centres undefined),inactive
26,CC(C)N(C(=O)[C@H]1C[C@H](CC(=O)NCCC2=CCCCC2)C(=O)N2CCc3c([nH]c4cc(CCC(=O)N(C)C)ccc34)[C@]12C)C(C)C,inactive

row,SMILES,Potency
1,Cc1ccc(OCCCC(=O)Nc2ccc3c(c2)OCCO3)cc1,inactive
2,CC(=O)Nc1ccc(Nc2c3ccccc3nc3ccccc23)cc1,13 µM (active)
3,Cc1cc(=O)oc2cc(NC(=O)C(C)Oc3ccccc3)ccc12 (centres undefined),inactive
4,Cc1ccccc1SCC(=O)OCC(=O)N1CC(=O)Nc2ccccc21,inactive
5,O=C(Nc1ccn(Cc2ccccc2)n1)c1cccc(F)c1,23.1 µM (active)
6,CCN(CC(=O)NCc1ccc(F)cc1)S(=O)(=O)c1ccc(Cl)s1,inactive
7,Cc1ccc(NC(=O)c2cc(-c3ccccc3O)n[nH]2)cc1C,inactive
8,CCN(C(=O)CSc1cccc[n+]1[O-])c1ccccc1,inactive
9,COc1cccc(OCC(=O)Nc2ccccc2C(N)=O)c1,5.17 µM (active)
10,CC1CCN(c2oc(-c3ccccc3F)nc2C#N)CC1,16.4 µM (active)
11,O=C1c2ccccc2C(=O)N1CCOc1ccc(F)cc1,20.6 µM (active)
12,COC(=O)[C@]1(Cc2ccccc2)N[C@H](CN(C)S(=O)(=O)c2ccc(OC(F)(F)F)cc2)[C@@H]2C(=O)N(C)C(=O)[C@@H]21,inactive
13,N#CC(=C1SC=CS1)c1nc(-c2ccccc2)cs1,5.8 µM (active)
14,CC(=O)Nc1ccc(/C=C/C(=O)c2ccccc2)cc1,16.4 µM (active)
15,O=C(CNC(=O)c1ccccc1F)c1ccc(Br)cc1,5.17 µM (active)
16,CC(C)CNS(=O)(=O)c1ccc(C(=O)Nc2ccc3c(c2)OCO3)cc1,inactive
17,CCCc1cc(=O)[nH]c(SCC(=O)Nc2ccc(C(=O)Nc3ccccc3OC)cc2)n1,inactive
18,COc1cc(C(=O)OCc2cc(=O)n3ccsc3n2)ccc1OC(C)C,inactive
19,Cc1ccc(NC(=O)NC(=O)c2ccccc2)cc1F,inactive
20,C/C(=N\Nc1ncc(Cl)cc1Cl)c1cccs1,5.17 µM (active)
21,Cc1cccc(NS(=O)(=O)c2ccc(C)c(C(=O)NCc3cccnc3)c2)c1,inactive
22,Cc1ccc(NC(=O)C2CCC(C(C)(C)C)CC2)cc1S(=O)(=O)N1CCOCC1 (centres undefined),inactive
23,Cc1cc(S(=O)(=O)N2CCOCC2)ccc1OCC(=O)N1CCOCC1,inactive
24,CCOc1ccc(Br)cc1S(=O)(=O)Nc1ccc(S(=O)(=O)Nc2cc(C)on2)cc1,inactive
25,Cc1ccc(S(=O)(=O)N2CCN(C(=O)COC(=O)CNC(=O)c3ccc(C(C)(C)C)cc3)CC2)c(C)c1,inactive
26,Cc1ccc(OCC(=O)Nc2ccc(-c3nc4ncccc4o3)cc2)cc1,inactive

row,SMILES,Potency
1,CN(c1ccc(C(=O)N2CCc3ccccc3C2)cc1)S(C)(=O)=O,inactive
2,O=C(CSc1ncn[nH]1)Nc1ccc(Br)cc1Br,inactive
3,O=C(NCc1ccccn1)c1cc2ccccc2oc1=O,14.6 µM (active)
4,Cc1ccc(S(=O)(=O)Cc2cc(-c3ccc(Cl)cc3)no2)cc1,inactive
5,CC1CCCC(NC(=O)c2cc(S(=O)(=O)N3CCCCC3)ccc2Cl)C1C (centres undefined),inactive
6,COc1ccc(NC(=S)N2CCc3cc(OC)c(OC)cc3C2)cc1,inactive
7,COc1ccc(-c2n[nH]c(C)c2-c2ccccc2OC)c(O)c1,inactive
8,COc1cc2c(cc1OC)/C(=C/C(=O)c1ccc(NC(C)=O)cc1)NCC2,inactive
9,O=C(Nc1ccc(C(=O)O)c(O)c1)c1ccccc1,inactive
10,O=C(COc1ccc([N+](=O)[O-])cc1Cl)Nc1ccc2[nH]c(=O)[nH]c2c1,inactive
11,O=C(CCNC(=O)c1ccccc1)NN=Cc1ccc(Br)o1,inactive
12,O=C(Nc1sc2c(c1C(=O)O)CCC2)c1ccccc1F,inactive
13,Cc1ccc(SCC(=O)c2cc(C)c(OC(=S)N(C)C)c(C)c2)cc1,7.31 µM (active)
14,COc1ccc(C(=O)NCc2nnc(SCCOc3ccccc3)n2C)cc1,inactive
15,CCOc1ccc2nc(N(CCN(C)C)C(=O)c3ccc4ccccc4c3)sc2c1,inactive
16,O=C(COC(=O)c1ccccn1)NNC(=O)c1ccc(Br)cc1,inactive
17,CCOC(=O)C1=CN(Cc2ccc(Br)cc2)S(=O)(=O)N(C)C1C (centres undefined),inactive
18,O=C(Nc1cccc(NC(=O)c2cccc(F)c2)c1)c1ccccc1,inactive
19,CCc1ccc(NC(=O)N2CCN(c3ccccc3)CC2)cc1,inactive
20,COc1ccccc1CNS(=O)(=O)c1ccc(C)cc1,inactive
21,O=C(NCCCN1CCOCC1)c1cn(-c2ccccc2)nc1-c1ccc(F)cc1,inactive
22,CN(c1ccccc1)S(=O)(=O)c1cc(C(=O)N2CCN(c3ncccn3)CC2)ccc1Cl,inactive
23,CC(=O)Nc1ccccc1NC(=O)c1cc(C)cc(C)c1,inactive
24,CC(=NNC(=O)c1ccc2nc[nH]c2c1)c1ccc(Br)cc1,inactive
25,N#CNC1=NCN(CCc2ccccc2)CN1,inactive
26,CS(=O)(=O)N1CCN(c2cccc(Cl)n2)CC1,inactive
